# According to PubChem BioAssay (Tox21):
# Values joined by “and” are separate entries in the source; they are usually repeats but may differ in a detail not shown here. Equal values may be shown once. Records with an inconclusive call do not appear. A call without a number means that no potency is given here. Some compounds were tested as several samples or in several runs, with calls that do not always agree. Active and inactive are the calls of the source. Unless noted, calls follow the shape of the dose curve; as a rule, active = well fitted curve in the direction sought with a large enough effect in the repeat runs; inconclusive = weak or mixed curves; inactive = no such curve, though single readings can be large; an effect the other way counts as inactive or inconclusive.
# Tests used:
# [1] = biological target: Peroxisome proliferator-activated receptor delta (Homo sapiens) (UniProt Q03181); assay: qHTS assay to identify small molecule agonists of the peroxisome proliferator-activated receptor delta (PPARd) signaling pathway (AID 743212; calls by dose curve)
# In short: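 A PPARd-bla HEK293H line with beta-lactamase under an Upstream Activator Sequence is treated with compounds at 37 C. Substrate loading for 2 h at room temperature precedes the fluorescence measurement.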
# [2] = biological target: Bile acid receptor (Homo sapiens) (UniProt Q96RI1); assay: qHTS assay to identify small molecule agonists of the farnesoid-X-receptor (FXR) signaling pathway (AID 743220; active = well fitted activation curve with a large enough effect in the signal ratio in the repeat runs, not every such curve was filed as active; the % refers to the signal ratio)
# In short: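 Beta-lactamase reporter under UAS control in GeneBLAzer FXR HEK 293T cells (5000/well) measured with LiveBLAzer FRET substrate after 2 h at room temperature. Compound exposure lasted 16 h at 37C.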
# [3] = qHTS assay to identify small molecule agonists of the vitamin D receptor (VDR) signaling pathway - cell viability counter screen (AID 743224); also: nearly all actives have a fitted effect of over 50% in size; also: potency is read from the fitted curve at half-maximal effect
# In short: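 Plated VDR-bla cells (4 h, 37C) received compound, incubated 16 h, then LiveBLAzer substrate 2 h RT; CellTiter-Glo added afterwards, luminescence read at 30 min.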
# [4] = qHTS assay to identify small molecule antagonists of the vitamin D receptor (VDR) signaling pathway - cell viability counter screen (AID 743225); also: nearly all actives have a fitted effect of over 50% in size; also: potency is read from the fitted curve at half-maximal effect
# In short: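 VDR-UAS-bla HEK 293T cells were plated and incubated 4 h at 37C, then dosed with compound plus 3 nM (final) 1-alpha,25-dihydroxyvitamin D3 for 16 h. After the 2 h beta-lactamase read, viability in the same wells was read as CellTiter-Glo luminescence after 30 min at room temperature.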
# [5] = qHTS assay to identify small molecule agonists of the endoplasmic reticulum stress response signaling pathway (AID 1159516; active = well fitted activation curve with a large enough effect in the signal ratio in the repeat runs, not every such curve was filed as active; the % refers to the signal ratio; also: potency is read from the fitted curve at half-maximal effect)
# In short: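 An ESRE-bla HeLa cell assay: compounds were pin-transferred from DMSO onto overnight-plated cells and left 5 hr at 37 C. Substrate was then loaded for 2 hr at room temperature before reading fluorescence at 460 nm and 530 nm.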
# [6] = qHTS assay to identify small molecule agonists of the endoplasmic reticulum stress response signaling pathway - cell viability counter screen (AID 1159517; calls by dose curve; also: nearly all actives have a fitted effect of over 50% in size; also: potency is read from the fitted curve at half-maximal effect)
# In short: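 CellTiter-Glo was added to wells already read for beta-lactamase FRET, and luminescence was recorded 30 min later. Cells: ESRE-bla HeLa, 1,500 per well, compound exposure 5 hr at 37 C.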
# [7] = qHTS assay to identify small molecule antagonists of the peroxisome proliferator-activated receptor delta (PPARd) signaling pathway - cell viability counter screen (AID 743213); also: nearly all actives have a fitted effect of over 50% in size; also: potency is read from the fitted curve at half-maximal effect
# In short: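 Agonist-stimulated (L165041, 300 nM final) HEK293H PPARd UAS-bla cells are exposed to compounds for 17 h at 37 C, and ATP-based luminescence (CellTiter-Glo) from the same wells reports cytotoxicity.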
# [8] = qHTS assay to identify small molecule agonists of the farnesoid-X-receptor (FXR) signaling pathway - cell viability counter screen (AID 743218); also: nearly all actives have a fitted effect of over 45% in size; also: potency is read from the fitted curve at half-maximal effect
# In short: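 Parallel cytotoxicity test: compound-treated (16 h, 37 C) HEK 293T FXR-bla reporter cells were lysed with CellTiter-Glo and luminescence recorded.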
# [9] = biological target: Nuclear receptor ROR-gamma (Homo sapiens) (UniProt P51449); assay: qHTS assay to identify small molecule antagonists of the retinoid-related orphan receptor gamma (ROR-gamma) signaling pathway (AID 1159521; also: nearly all actives have a fitted effect of over 50% in size; also: potency is read from the fitted curve at half-maximal effect)
# In short: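 Tet-on ROR-gamma CHO cells with ROR response element-luciferase reporter; compounds added 2 hr before 1 uM doxycycline induction, then 16 hr at 37 C. Antagonism scored as decreased ONE-Glo luminescence.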
# [10] = qHTS assay to identify small molecule agonists of the AP-1 signaling pathway - cell viability counter screen (AID 1159525; calls by dose curve; also: nearly all actives have a fitted effect of over 55% in size; also: potency is read from the fitted curve at half-maximal effect)
# In short: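 ME-180 AP-1-bla, 2500 cells/well, Opti-MEM + 0.5% dialyzed FBS; overnight 37 °C; cpd 15-pt titration, 5 h 37 °C; CellTiter-Glo 30 min RT; luminescence read; normalised to TOAB and DMSO controls.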
# [11] = biological target: Peroxisome proliferator-activated receptor delta (Homo sapiens) (UniProt Q03181); assay: qHTS assay to identify small molecule antagonists of the peroxisome proliferator-activated receptor delta (PPARd) signaling pathway (AID 743215; active = well fitted inhibition curve with a large enough effect in the signal ratio in the repeat runs, not every such curve was filed as active; the % refers to the signal ratio; also: series mostly up to about 62 µM)
# In short: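 HEK293H UAS-bla, PPARd; agonist L165041 300 nM final with cpd in DMSO; 37 C 17 h; FRET substrate, RT 2 h; fluorescence intensity.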
# [12] = qHTS assay to identify small molecule antagonists of the farnesoid-X-receptor (FXR) signaling pathway - cell viability counter screen (AID 743221; active = well fitted cell-killing curve with a large enough effect in the repeat runs, not every such curve was filed as active; also: nearly all actives have a fitted effect of over 50% in size; also: potency is read from the fitted curve at half-maximal effect)
# In short: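 GeneBLAzer FXR-UAS-bla HEK 293T cells, compound plus chenodeoxycholic acid (50 uM final), 16 h at 37 C. CellTiter-Glo added to the same wells after the beta-lactamase read; luminescence read after 30 min at room temperature as viability.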
# [13] = qHTS assay to identify small molecule antagonists of the retinoid-related orphan receptor gamma (ROR-gamma) signaling pathway - cell viability counter screen (AID 1159520); also: nearly all actives have a fitted effect of over 50% in size; also: potency is read from the fitted curve at half-maximal effect
# In short: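 Tet-on ROR gamma CHO cells (1,000/well) were plated 4 hr, given compounds in DMSO for 2 hr at 37 C, then induced with 1 uM final doxycycline for 16 hr. Viability was read as ATP by CellTiter-Glo luminescence after 30 min.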
# [14] = qHTS assay to identify small molecule agonists of the peroxisome proliferator-activated receptor delta (PPARd) signaling pathway - cell viability counter screen (AID 743211); also: nearly all actives have a fitted effect of over 55% in size; also: potency is read from the fitted curve at half-maximal effect
# In short: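 PPARd-bla HEK293H cells (3000/well) were pre-incubated 5 h at 37 C, then exposed to compound for 17 h at 37 C. After 2 h with LiveBLAzer substrate, CellTiter-Glo was added to the same wells; luminescence read after 30 min at room temperature.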
# [15] = biological target: Bile acid receptor (Homo sapiens) (UniProt Q96RI1); assay: qHTS assay to identify small molecule antagonists of the farnesoid-X-receptor (FXR) signaling pathway (AID 743217; active = well fitted inhibition curve with a large enough effect in the signal ratio in the repeat runs, not every such curve was filed as active; the % refers to the signal ratio; also: potency is read from the fitted curve at half-maximal effect)
# In short: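 GeneBLAzer FXR-UAS-bla HEK 293T, CDCA-stimulated (50 uM final). Compound treatment 16 h, 37 °C. Detection: beta-lactamase cleavage of B/G FRET substrate, fluorescence.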
# [16] = biological target: Vitamin D3 receptor (Homo sapiens) (UniProt P11473); assay: qHTS assay to identify small molecule agonists of the vitamin D receptor (VDR) signaling pathway (AID 743222; calls by dose curve)
# In short: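 In VDR-bla cells, compound-induced beta-lactamase expression is quantified by FRET substrate fluorescence. Treatment lasts 16 h at 37C; substrate develops 2 h at room temperature.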
# [17] = qHTS assay to identify small molecule agonists of the AP-1 signaling pathway (AID 1159526; calls by dose curve)
# [18] = biological target: Vitamin D3 receptor (Homo sapiens) (UniProt P11473); assay: qHTS assay to identify small molecule antagonists of the vitamin D receptor (VDR) signaling pathway (AID 743223; active = well fitted inhibition curve with a large enough effect in the signal ratio in the repeat runs, not every such curve was filed as active; the % refers to the signal ratio; also: potency is read from the fitted curve at half-maximal effect)
# In short: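 VDR-bla cells were treated with compound plus 3 nM final 1alpha,25-dihydroxyvitamin D3 for 16 h at 37C. Beta-lactamase reporter read by B/G FRET substrate fluorescence after 2 h at room temperature. qHTS format.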
# [19] = biological target: Retinoic acid receptor RXR-alpha (Homo sapiens) (UniProt P19793); assay: qHTS assay to identify small molecule agonists of the RXR signaling pathway (AID 1159527; calls by dose curve; also: nearly all actives have a fitted effect of over 35% in size)
# In short: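 GeneBLAzer RXR-alpha-UAS-bla HEK 293T cells in 2% charcoal-stripped FBS medium were exposed to compounds for 16 hr at 37 C in agonist mode. Beta-lactamase reporter read as 460/530 nm FRET ratio after 2 hr substrate loading.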
# Sequence of Peroxisome proliferator-activated receptor delta (Homo sapiens) (Q03181 whole entry, looked up): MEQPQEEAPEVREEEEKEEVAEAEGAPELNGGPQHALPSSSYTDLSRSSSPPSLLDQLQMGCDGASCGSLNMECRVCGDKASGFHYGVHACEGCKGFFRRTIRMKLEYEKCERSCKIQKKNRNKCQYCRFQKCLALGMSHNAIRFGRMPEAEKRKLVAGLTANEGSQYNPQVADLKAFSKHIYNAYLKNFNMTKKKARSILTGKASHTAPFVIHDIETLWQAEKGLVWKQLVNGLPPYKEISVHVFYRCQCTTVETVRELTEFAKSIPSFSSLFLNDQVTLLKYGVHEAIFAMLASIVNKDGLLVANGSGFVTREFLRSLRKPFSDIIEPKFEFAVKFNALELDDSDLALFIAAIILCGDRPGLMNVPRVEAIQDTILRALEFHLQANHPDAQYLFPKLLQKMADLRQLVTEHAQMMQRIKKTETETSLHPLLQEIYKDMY
# Sequence of Vitamin D3 receptor (Homo sapiens) (P11473 whole entry, looked up): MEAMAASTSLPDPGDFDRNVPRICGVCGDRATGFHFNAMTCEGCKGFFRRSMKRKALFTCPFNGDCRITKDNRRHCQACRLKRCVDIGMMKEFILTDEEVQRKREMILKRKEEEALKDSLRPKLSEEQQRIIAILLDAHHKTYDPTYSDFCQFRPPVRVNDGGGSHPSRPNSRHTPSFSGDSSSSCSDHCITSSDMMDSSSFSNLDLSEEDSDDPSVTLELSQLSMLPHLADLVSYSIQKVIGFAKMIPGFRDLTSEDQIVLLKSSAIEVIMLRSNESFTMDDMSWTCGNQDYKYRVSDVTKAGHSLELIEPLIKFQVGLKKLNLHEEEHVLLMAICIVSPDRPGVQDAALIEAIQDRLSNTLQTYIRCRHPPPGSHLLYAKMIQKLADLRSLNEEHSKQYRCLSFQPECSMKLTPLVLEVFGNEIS
# Sequence of Bile acid receptor (Homo sapiens) (Q96RI1 whole entry, looked up): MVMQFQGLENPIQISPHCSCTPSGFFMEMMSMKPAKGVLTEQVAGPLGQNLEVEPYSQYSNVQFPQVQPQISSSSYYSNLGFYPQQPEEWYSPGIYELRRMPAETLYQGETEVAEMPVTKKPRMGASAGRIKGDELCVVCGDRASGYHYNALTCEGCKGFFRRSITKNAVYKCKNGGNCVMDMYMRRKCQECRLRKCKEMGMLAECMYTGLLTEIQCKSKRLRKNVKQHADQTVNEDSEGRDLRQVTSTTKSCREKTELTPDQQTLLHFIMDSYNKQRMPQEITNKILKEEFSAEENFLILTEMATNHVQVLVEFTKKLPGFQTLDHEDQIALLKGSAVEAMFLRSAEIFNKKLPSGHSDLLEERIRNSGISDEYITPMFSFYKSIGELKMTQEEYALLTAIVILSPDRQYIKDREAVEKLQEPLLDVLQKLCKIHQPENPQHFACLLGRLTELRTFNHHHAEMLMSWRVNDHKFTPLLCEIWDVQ
# Sequence of Retinoic acid receptor RXR-alpha (Homo sapiens) (P19793 whole entry, looked up): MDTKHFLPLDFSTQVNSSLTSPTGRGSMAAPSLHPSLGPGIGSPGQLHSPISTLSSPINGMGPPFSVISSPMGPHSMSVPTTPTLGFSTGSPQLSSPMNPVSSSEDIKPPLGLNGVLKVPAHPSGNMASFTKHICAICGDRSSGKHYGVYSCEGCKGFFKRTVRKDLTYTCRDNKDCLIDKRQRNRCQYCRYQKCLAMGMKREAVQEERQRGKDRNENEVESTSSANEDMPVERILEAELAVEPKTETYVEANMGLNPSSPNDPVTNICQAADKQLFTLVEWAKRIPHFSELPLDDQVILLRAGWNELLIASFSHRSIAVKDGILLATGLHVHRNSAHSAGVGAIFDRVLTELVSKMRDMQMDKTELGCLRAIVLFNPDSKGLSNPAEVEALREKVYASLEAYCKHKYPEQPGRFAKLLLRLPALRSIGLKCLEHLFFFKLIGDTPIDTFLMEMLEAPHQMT
SMILES,Potency [1],outcome [2],Potency [3],Potency [4],Potency [5],Potency [6],Potency [7],Potency [8],Potency [9],Potency [10],Potency [11],Potency [12],Potency [13],Potency [14],Potency [15],Potency [16],Potency [17],Potency [18],outcome [19]
CC(C)(C)C(O)/C(=C\c1ccc(Cl)cc1Cl)n1cncn1 (configuration not stated),inactive,inactive,59.3 µM (active),52.8 µM (active),inactive,inactive,,,,,,,,,,,,,
[Cl][Sb]([Cl])[Cl],inactive,,inactive,inactive,inactive,inactive,inactive,inactive,5.45 µM (active),inactive,,,,,,,,,
ClC1=C(Cl)C2(Cl)C3C(Cl)C=CC3C1(Cl)C2(Cl)Cl (configuration not stated),inactive,,43.6 µM (active),,,55.2 µM (active),,,61.4 µM (active) and inactive,43.8 µM (active),inactive,inactive,68.9 µM (active),,,,,,
CCCCCCCCCCCCCCCC[n+]1ccccc1,,,25.7 µM (active) [middle of 4 runs],,,34.7 µM (active) and 34.2 µM (active) and 12 µM (active),,,4.27 µM (active) [middle of 4 runs],,,51.3 µM (active) and 43.6 µM (active) and 29.8 µM (active),54.5 µM (active) [middle of 4 runs],23.7 µM (active) [middle of 4 runs],,,,,
CC(=O)[O-].CC(=O)[O-].O.O.[Cd+2],,,1.21 µM (active),15.3 µM (active),0.216 µM (active),,19.2 µM (active),1.53 µM (active),,,,1.21 µM (active),inactive,0.765 µM (active),,,,,
O=[N+]([O-])c1ccc(Oc2ccc(C(F)(F)F)cc2[N+](=O)[O-])cc1,inactive,inactive,inactive,,inactive,inactive,,,inactive,inactive,,inactive,,inactive,inactive,inactive,inactive,,
CCCCCCCCCCCCCCCC[N+](C)(C)C,,,21.1 µM (active) and 24.5 µM (active),,,23.7 µM (active) and 43.6 µM (active),21.1 µM (active) and 3.89 µM (active),14.9 µM (active) and 43.6 µM (active),7.42 µM (active) and 12.2 µM (active) and 5.96 µM (active),49 µM (active) and 26.8 µM (active),,,29.5 µM (active) and 61.1 µM (active) and 29.8 µM (active),16.8 µM (active) and 38.9 µM (active) and 23.7 µM (active),,,,,
COc1cccc(C(=O)CCN[C@@H](C)[C@H](O)c2ccccc2)c1,inactive,inactive,33.5 µM (active),inactive,inactive,,,inactive,,inactive,,inactive,inactive,,inactive,inactive,,,
ClC1=C(Cl)[C@]2(Cl)[C@@H]3[C@@H]4C[C@@H]([C@H]5O[C@@H]45)[C@@H]3[C@@]1(Cl)C2(Cl)Cl,,,30.6 µM (active),,,54.9 µM (active),,56.4 µM (active),19.3 µM (active),43.6 µM (active),,,61.1 µM (active),49 µM (active),,,,,
CC(C)(C)c1ccc(CSc2cnn(C(C)(C)C)c(=O)c2Cl)cc1,,,,,inactive,inactive,,,0.154 µM (active),,,inactive,,,,inactive,inactive,,
O=C1NCN(c2ccccc2)C12CCN(CC1COc3ccccc3O1)CC2 (configuration not stated),inactive,,inactive,inactive,inactive,,,,inactive,,inactive,,inactive,,,inactive,inactive,inactive,
CCCCCCCCCBr,inactive,,inactive,inactive,inactive,inactive,inactive,inactive,inactive,inactive,inactive,inactive,,inactive,,inactive,inactive,inactive,
FC(F)(F)c1cccc(C2=CCN(CCc3ccc4ccccc4c3)CC2)c1,inactive,inactive,,inactive,inactive,inactive,inactive,inactive,inactive,,,inactive,,inactive,inactive,inactive,,inactive,inactive
Nc1ccccc1C(=O)Oc1ccc2ccccc2c1,,inactive,inactive,,inactive,43.6 µM (active),inactive,inactive,inactive,,,,,,inactive,,,inactive,
O=C(CCCN1CCC2(CC1)C(=O)NCN2c1ccccc1)c1ccc(F)cc1,inactive,inactive,,,,inactive,inactive,,inactive,inactive,inactive,inactive,inactive,inactive,inactive,inactive,,inactive,
ClC1=C(Cl)[C@]2(Cl)[C@H]3[C@H]([C@H]4C=C[C@H]3C4)[C@@]1(Cl)C2(Cl)Cl,inactive,,inactive,inactive,inactive,,inactive,inactive,,,,,,inactive,,,inactive,,
CC1(C)CN=C(NN=C(/C=C/c2ccc(C(F)(F)F)cc2)/C=C/c2ccc(C(F)(F)F)cc2)NC1,,,6.92 µM (active),11 µM (active),,49 µM (active),6.92 µM (active),11 µM (active),12.2 µM (active),43.6 µM (active),,,24.3 µM (active),7.76 µM (active),19.5 µM (active),,,13.8 µM (active),
CC1(C)CC/C(=C/c2ccc(Cl)cc2)C1(O)Cn1cncn1 (configuration not stated),,,54.6 µM (active),,inactive,,,,24.2 µM (active),inactive,,inactive,inactive,,,,,inactive,
CC(=O)Nc1ccc2c(c1)Cc1ccccc1-2,,,inactive,,inactive,,,inactive,inactive,inactive,inactive,inactive,inactive,inactive,,,inactive,,inactive
CC(C)CC(C)N (configuration not stated),inactive,,inactive,inactive,inactive,,,inactive,inactive,inactive,inactive,inactive,inactive,inactive,,,inactive,,inactive
